A short description of experiment [1]: qHTS assay to identify aromatase inhibitors - cell viability counter screen (AID 743084).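 Also: cells stimulated with testosterone during compound exposure; nearly all actives have a fitted effect of over 55% in size.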 A general note: Quantitative high-throughput screening tests each substance at several concentrations.
Experiment [2] can be described thus: qHTS assay to identify small molecule that activate the aryl hydrocarbon receptor (AhR) signaling pathway - cell viability counter screen (AID 743086).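 Also: HepG2 liver cells carrying the AhR DRE luciferase reporter; series mostly up to about 70 µM; nearly all actives have a fitted effect of over 45% in size.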 In a few lines:
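Cytotoxicity counter screen: CellTiter-Fluor signal (30 min, 37 C) in 4000 HepG2 cells/well carrying the DRE-luciferase reporter, following 24 h compound exposure at 37 C.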

Experiment [3] concerns the target Peroxisome proliferator-activated receptor gamma (Homo sapiens) (UniProt P37231). Kind of experiment: qHTS assay to identify small molecule agonists of the peroxisome proliferator-activated receptor gamma (PPARg) signaling pathway (AID 743094; active = well fitted activation curve with a large enough effect in the signal ratio in the repeat runs, not every such curve was filed as active; the % refers to the signal ratio). Summed up: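 Cells from the PPARg UAS-bla HEK293H line are plated and incubated 5 h at 37C. Compounds in DMSO are pinned in and left 17 h at 37C. LiveBLAzer B/G substrate is then added for 1 h at room temperature before fluorescence is measured.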

Experiment [4] has the same target. Kind of experiment: qHTS assay to identify small molecule antagonists of the peroxisome proliferator-activated receptor gamma (PPARg) signaling pathway (AID 743191; calls by dose curve; also: series mostly up to about 63 µM; nearly all actives have a fitted effect of over 30% in size). In a few lines: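 Beta-lactamase reporter under UAS control in HEK293H PPARg-bla cells; compound treatment 17 h at 37C. Read-out: fluorescence intensity after 1 h room-temperature incubation with LiveBLAzer B/G FRET substrate.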

Experiment [5] is described as follows: qHTS assay for small molecule agonists of the antioxidant response element (ARE) signaling pathway (AID 743202; active = well fitted activation curve with a large enough effect in the signal ratio in the repeat runs, not every such curve was filed as active; the % refers to the signal ratio; also: potency is read from the fitted curve at half-maximal effect). In a few lines: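 Beta-lactamase reporter activity, read as fluorescence intensity, reflects ARE/Nrf2 pathway induction in HepG2 cells after 16 h compound exposure at 37 C; substrate loading was 2 h at room temperature.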
Experiment [6] can be described thus: qHTS assay for small molecule agonists of the antioxidant response element (ARE) signaling pathway - cell viability counter screen (AID 743203; calls by dose curve; also: nearly all actives have a fitted effect of over 55% in size). Summed up:
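Cytotoxicity was tested in parallel with the ARE reporter screen. ARE-bla HepG2 cells were exposed to compounds for 16 hrs, and viability was taken from CellTiter-Glo luminescence.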

Experiment [7] in a line: qHTS assay for small molecule activators of the heat shock response signaling pathway - cell viability counter screen (AID 743209). Also: nearly all actives have a fitted effect of over 50% in size. Summed up:
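Cytotoxicity counter screen run in parallel with the HSE beta-lactamase reporter, using the same wells. HeLa HSE-bla cells received compound for 5 h at 37 C; ATP-based CellTiter-Glo luminescence was measured after 30 min at room temperature.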

Experiment [8] is described as follows: qHTS assay for small molecule activators of the heat shock response signaling pathway (AID 743210; active = well fitted activation curve with a large enough effect in the signal ratio in the repeat runs, with a control signal flat, not every such curve was filed as active; the % refers to the signal ratio;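 also: HeLa cells with beta-lactamase reporter driven by heat shock elements; series mostly up to about 63 µM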). Summed up: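 Fluorescence from a cleaved B/G FRET substrate (2.5 h, room temp) reports HSE-driven beta-lactamase in HeLa cells treated 5 h at 37 C with DMSO-dissolved compounds.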
Experiment [9] is described as follows: qHTS assay to identify small molecule agonists of the peroxisome proliferator-activated receptor delta (PPARd) signaling pathway - cell viability counter screen (AID 743211). Also: nearly all actives have a fitted effect of over 55% in size. In a few lines:
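Read-out: CellTiter-Glo luminescence, 30 min RT, measured in the same wells as the beta-lactamase reporter. Cells: GeneBLAzer PPAR delta UAS-bla HEK293H, 3000 cells/well, compound exposure 17 h at 37C.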

For experiment [10], the target named is Peroxisome proliferator-activated receptor delta (Homo sapiens) (UniProt Q03181). In words: qHTS assay to identify small molecule agonists of the peroxisome proliferator-activated receptor delta (PPARd) signaling pathway (AID 743212; calls by dose curve). Summed up: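 Steps: seed PPARd-bla HEK293H cells; incubate 5 h, 37 C, 5% CO2; add compounds in DMSO; incubate, 37 C; add LiveBLAzer B/G FRET substrate; hold 2 h at room temperature; measure fluorescence.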

A short description of experiment [11]: qHTS assay to identify small molecule antagonists of the peroxisome proliferator-activated receptor delta (PPARd) signaling pathway - cell viability counter screen (AID 743213). Also: nearly all actives have a fitted effect of over 50% in size. In a few lines: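 Luminescence from CellTiter-Glo, added after the bla read and incubated 30 min at room temperature, gives viability of HEK293H PPARd-bla cells exposed to compounds for 17 h at 37 C with 300 nM L165041.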

Experiment [12] can be described thus: qHTS assay to identify small molecule antagonists of the farnesoid-X-receptor (FXR) signaling pathway - cell viability counter screen (AID 743221; active = well fitted cell-killing curve with a large enough effect in the repeat runs, not every such curve was filed as active; also: nearly all actives have a fitted effect of over 50% in size). Summed up:
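HEK 293T FXR-bla cells, 5 h pre-incubation; compound + CDCA 50 uM final, 16 h, 37 C; beta-lactamase FRET read first, then CellTiter-Glo luminescence, 30 min RT.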

Experiment [13] addresses Vitamin D3 receptor (Homo sapiens) (UniProt P11473). Kind of experiment: qHTS assay to identify small molecule agonists of the vitamin D receptor (VDR) signaling pathway (AID 743222; calls by dose curve). Summed up: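 Cells carrying a VDR-driven beta-lactamase reporter are seeded at 2,000 per well and rested 4 h. Compounds in DMSO are added for 16 h at 37C, and FRET substrate fluorescence is measured after 2 h at room temperature.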

The target is the same in experiment [14]. In words: qHTS assay to identify small molecule antagonists of the vitamin D receptor (VDR) signaling pathway (AID 743223; active = well fitted inhibition curve with a large enough effect in the signal ratio in the repeat runs, not every such curve was filed as active; the % refers to the signal ratio). In a few lines: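 Beta-lactamase reporter read-out: FRET substrate fluorescence after 2 h at room temperature, following 16 h exposure of VDR-bla cells to test compound plus 3 nM (final) 1alpha,25-dihydroxyvitamin D3 agonist at 37C.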

In experiment [15] the target is Peroxisome proliferator-activated receptor delta (Homo sapiens) (UniProt Q03181). In words: qHTS assay to identify small molecule antagonists of the peroxisome proliferator-activated receptor delta (PPARd) signaling pathway (AID 743215; active = well fitted inhibition curve with a large enough effect in the signal ratio in the repeat runs, not every such curve was filed as active; the % refers to the signal ratio;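 also: cells stimulated with agonist L165041 at 300 nM final during compound exposure; series mostly up to about 62 µM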). In a few lines:
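Cells: HEK293H with a UAS-driven beta-lactamase reporter responsive to PPARd. Compounds were co-added with L165041 (300 nM, final) and incubated 17 h at 37 C before a 2 h room-temperature FRET substrate step and fluorescence reading.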

The target in experiment [16] is Bile acid receptor (Homo sapiens) (UniProt Q96RI1). In words: qHTS assay to identify small molecule antagonists of the farnesoid-X-receptor (FXR) signaling pathway (AID 743217; active = well fitted inhibition curve with a large enough effect in the signal ratio in the repeat runs, not every such curve was filed as active; the % refers to the signal ratio). In a few lines: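 Cells carrying a UAS-driven beta-lactamase reporter (GeneBLAzer FXR-UAS-bla HEK 293T) were plated and rested 5 h at 37 °C. Compounds in DMSO were added alongside chenodeoxycholic acid agonist at 50 uM final and left 16 h at 37 °C before FRET substrate readout.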

Experiment [17] is described as follows: qHTS assay to identify small molecule agonists of the farnesoid-X-receptor (FXR) signaling pathway - cell viability counter screen (AID 743218). Also: nearly all actives have a fitted effect of over 45% in size. Summed up:
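Cells were seeded, left 5 h at 37 C and 5% CO2, then dosed with compound in DMSO for 16 h. After the beta-lactamase FRET read, CellTiter-Glo was added and luminescence measured 30 min later.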

Experiment [18] addresses Bile acid receptor (Homo sapiens) (UniProt Q96RI1). Kind of experiment: qHTS assay to identify small molecule agonists of the farnesoid-X-receptor (FXR) signaling pathway (AID 743220; active = well fitted activation curve with a large enough effect in the signal ratio in the repeat runs, not every such curve was filed as active; the % refers to the signal ratio). In a few lines: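 FXR-UAS-bla HEK 293T cells carrying a UAS-driven beta-lactamase reporter were plated for 5 h at 37C/5% CO2, then exposed to DMSO-dissolved Tox21 10K compounds for 16 h at 37C. A LiveBLAzer B/G FRET substrate was loaded for 2 h at room temperature before fluorescence reading.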

Experiment [19] can be described thus: qHTS assay to identify small molecule antagonists of the peroxisome proliferator-activated receptor gamma (PPARg) signaling pathway - cell viability counter screen (AID 743194). Also: nearly all actives have a fitted effect of over 55% in size. In a few lines: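 Viability was measured as CellTiter-Glo luminescence in GeneBLAzer PPARg UAS-bla HEK293H cells. These cells had been exposed 17 h at 37 C to compounds together with rosiglitazone at 50 nM final, with the beta-lactamase readout taken in the same wells.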

Results filed as inconclusive are left out. Activity calls are given as the source filed them. Unless noted, calls follow the shape of the dose curve; as a rule, active = well fitted curve in the direction sought with a large enough effect in the repeat runs; inconclusive = weak or mixed curves; inactive = no such curve, though single readings can be large; an effect the other way counts as inactive or inconclusive.

Chain of Peroxisome proliferator-activated receptor delta (Homo sapiens) (Q03181 whole entry, looked up): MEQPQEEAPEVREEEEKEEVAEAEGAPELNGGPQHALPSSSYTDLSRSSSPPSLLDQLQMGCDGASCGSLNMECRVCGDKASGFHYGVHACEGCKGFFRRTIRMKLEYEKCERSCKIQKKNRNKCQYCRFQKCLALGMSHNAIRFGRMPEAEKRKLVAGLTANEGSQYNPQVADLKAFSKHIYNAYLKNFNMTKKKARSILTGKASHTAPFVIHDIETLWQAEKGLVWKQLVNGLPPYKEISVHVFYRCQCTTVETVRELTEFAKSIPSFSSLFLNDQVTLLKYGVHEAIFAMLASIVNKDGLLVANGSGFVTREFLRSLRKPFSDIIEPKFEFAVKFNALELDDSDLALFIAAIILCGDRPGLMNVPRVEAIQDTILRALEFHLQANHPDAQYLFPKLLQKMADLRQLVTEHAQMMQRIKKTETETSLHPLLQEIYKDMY
Chain of Bile acid receptor (Homo sapiens) (Q96RI1 whole entry, looked up): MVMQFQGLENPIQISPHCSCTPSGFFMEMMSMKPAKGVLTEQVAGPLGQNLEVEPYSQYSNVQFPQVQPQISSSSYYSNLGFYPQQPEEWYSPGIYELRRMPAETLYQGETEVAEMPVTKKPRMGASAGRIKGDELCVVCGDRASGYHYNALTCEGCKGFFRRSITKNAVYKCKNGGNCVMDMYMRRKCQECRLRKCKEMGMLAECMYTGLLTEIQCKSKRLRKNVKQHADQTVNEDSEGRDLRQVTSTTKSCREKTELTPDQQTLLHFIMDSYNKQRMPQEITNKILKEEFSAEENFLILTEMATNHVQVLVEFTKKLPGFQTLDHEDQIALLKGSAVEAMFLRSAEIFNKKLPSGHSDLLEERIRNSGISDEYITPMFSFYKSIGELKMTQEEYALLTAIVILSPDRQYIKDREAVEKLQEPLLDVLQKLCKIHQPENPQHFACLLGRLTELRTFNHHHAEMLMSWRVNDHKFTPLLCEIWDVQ
Chain of Vitamin D3 receptor (Homo sapiens) (P11473 whole entry, looked up): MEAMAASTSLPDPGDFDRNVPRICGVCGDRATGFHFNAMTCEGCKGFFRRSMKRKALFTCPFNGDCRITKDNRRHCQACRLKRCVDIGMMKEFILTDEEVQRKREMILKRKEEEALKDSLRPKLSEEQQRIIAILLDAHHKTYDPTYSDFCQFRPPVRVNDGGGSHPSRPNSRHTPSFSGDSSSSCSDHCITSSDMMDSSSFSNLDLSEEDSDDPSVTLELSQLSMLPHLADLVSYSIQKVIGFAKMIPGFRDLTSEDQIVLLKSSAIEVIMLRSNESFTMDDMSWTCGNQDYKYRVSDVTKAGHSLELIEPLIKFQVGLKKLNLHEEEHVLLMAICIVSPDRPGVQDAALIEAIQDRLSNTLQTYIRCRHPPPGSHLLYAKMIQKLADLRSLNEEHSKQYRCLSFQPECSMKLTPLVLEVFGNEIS
Chain of Peroxisome proliferator-activated receptor gamma (Homo sapiens) (P37231 whole entry, looked up): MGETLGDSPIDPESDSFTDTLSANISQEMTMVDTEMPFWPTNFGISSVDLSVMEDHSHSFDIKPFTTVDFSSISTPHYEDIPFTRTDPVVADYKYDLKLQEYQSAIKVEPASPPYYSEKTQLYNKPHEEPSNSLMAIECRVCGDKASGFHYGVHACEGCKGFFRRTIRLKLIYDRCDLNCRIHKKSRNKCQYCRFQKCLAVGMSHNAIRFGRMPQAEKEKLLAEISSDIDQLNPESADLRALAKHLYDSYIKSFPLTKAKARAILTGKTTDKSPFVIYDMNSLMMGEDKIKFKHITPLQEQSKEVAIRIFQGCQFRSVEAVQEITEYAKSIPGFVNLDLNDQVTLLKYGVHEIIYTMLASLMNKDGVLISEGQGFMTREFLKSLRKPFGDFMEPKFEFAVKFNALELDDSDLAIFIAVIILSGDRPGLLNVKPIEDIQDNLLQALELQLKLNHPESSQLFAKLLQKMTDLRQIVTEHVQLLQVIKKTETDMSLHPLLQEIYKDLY

Turning to `FC(F)(Cl)C(F)(Cl)Cl`, the Potency entry in [1], in experiment [2], in experiment [3], in [4], in experiment [5] and in experiment [6] was “inactive” throughout. Moreover, the Potency entry in [9], in [10], in experiment [11] and in experiment [12] was “inactive” throughout. Moreover, the call in [7], in experiment [8], in experiment [13] and in experiment [14] was inactive.

Turning to `CCOc1ccc2c(c1)C(C)CC(C)(C)N2` (stereo not given), the Potency entry in experiment [1], in [2], in experiment [3], in [4], in experiment [6] and in experiment [10] was “inactive” each time. Moreover, the Potency result in experiment [11], in experiment [17] and in experiment [12] was “inactive” in each case. Moreover, the compound was classed as inactive in experiment [7], in [8], in experiment [15], in experiment [16], in [18] and in experiment [13]. Besides, the compound was classed as inactive in experiment [14].

As for `CCCCOC(=O)C(C)Oc1ccc(Oc2ccc(C(F)(F)F)cn2)cc1` (stereo not given), the Potency entry in [1], in experiment [2], in experiment [3], in experiment [6], in [9] and in experiment [10] was “inactive” each time. In addition, the Potency entry in experiment [11], in experiment [17] and in experiment [12] was “inactive” each time. The outcome in experiment [7], in [8], in experiment [15], in [16], in experiment [18] and in experiment [14] was inactive.

As to `CC(O)CN` (stereo not given), the Potency entry in experiment [1], in [2], in experiment [3], in [19], in [5] and in [6] was “inactive” each time. The Potency result in [9], in [11], in experiment [17] and in experiment [12] was “inactive” in each case. The call in experiment [7] and in [14] was inactive.

For the compound `O=c1c2ccccc2oc2ccccc12`, the Potency entry in experiment [1], in experiment [2], in experiment [19], in [5], in experiment [6] and in experiment [9] was “inactive” throughout. For the same compound, the Potency entry in [12] was “inactive”. Moreover, the compound was called inactive in experiment [7] and in experiment [13].

In the case of `CCCCCC1CCC(=O)O1` (stereo not given), the Potency entry in experiment [1], in experiment [2], in [3], in experiment [4], in experiment [5] and in experiment [6] was “inactive” each time. Further, the Potency entry in experiment [10], in experiment [11], in experiment [17] and in experiment [12] was “inactive” throughout. The compound was classed as inactive in experiment [7], in experiment [8], in [16], in [18], in experiment [13] and in experiment [14].

In the case of `C=CC(C)(O)CC/C=C(/C)CCC=C(C)C` (stereo not given), the Potency result in experiment [1], in experiment [2], in experiment [3], in [19], in experiment [6] and in [9] was “inactive” throughout. Besides, the Potency result in experiment [10], in [11] and in [12] was “inactive” each time. In addition, the result in experiment [7], in experiment [8], in experiment [15], in experiment [16] and in [18] was inactive.

For `S=c1[nH][nH]c(=S)s1`, the Potency result in [1], in experiment [2], in experiment [19], in [6], in experiment [10] and in [11] was “inactive” in each case. Besides, the Potency result in experiment [17] and in experiment [12] was “inactive” throughout. The result in experiment [7], in experiment [8] and in experiment [15] was inactive.

In the case of `CC/C=C\CCO`, the Potency entry in experiment [2], in experiment [19], in [5], in experiment [6], in experiment [9] and in [11] was “inactive” in each case. Further, in [12], the Potency entry was “inactive”. Also, the call in experiment [7], in [8], in experiment [16] and in experiment [18] was inactive.

For `O=C(OCCN1CCOCC1)c1cccnc1Nc1cccc(C(F)(F)F)c1`, the Potency entry in experiment [4], in [19], in [6], in experiment [9], in experiment [10] and in experiment [11] was “inactive” throughout. Moreover, the Potency result in [17] was “inactive”. The Potency in experiment [5] is 26.6 µM (active). The compound was called inactive in experiment [7], in [8], in [13] and in experiment [14].

The values are drawn from PubChem BioAssay (Tox21).
